The results in this text go back to PubChem BioAssay AID2081 (NMMLSC, 2009).

Activity calls are given as the source filed them. The rule behind the calls is not given here.

This experiment has as its target Bcl-2-like protein 2 (Homo sapiens) (UniProt Q92843). The experiment is described as follows: inhibitors of Bim binding to Bcl-W, confirmation, biochemical, multiplexed, bead-based flow cytometry, HTS hits (AID 2081). Particulars: Bim-Bcl-W binding displacement; series mostly up to 100 µM. For orientation: In flow cytometry, cells or beads pass a laser one at a time.

Sequence of Bcl-2-like protein 2 (Homo sapiens) (Q92843 whole entry, looked up): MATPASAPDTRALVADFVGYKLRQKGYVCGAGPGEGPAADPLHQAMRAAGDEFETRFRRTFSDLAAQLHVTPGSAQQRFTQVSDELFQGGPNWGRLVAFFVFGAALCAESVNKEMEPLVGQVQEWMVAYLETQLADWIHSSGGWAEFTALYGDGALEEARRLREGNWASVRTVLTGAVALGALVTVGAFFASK

On to `O=C1NC(=O)C2(Cc3c(nc4ccccn4c3=O)N3CCCCCC32)C(=O)N1Cc1ccccc1` (configuration not stated), for which the compound was called inactive.
Under `O=C1NC(=O)C(=Cc2ccc(-c3cc(Cl)ccc3[N+](=O)[O-])o2)C(=O)N1` stands “inactive”.
